Hits are enriched below; roughly 2.4% of the tested compounds scored in any of these assays.
D2 PAM-1 = positively modulates the human D2 dopamine receptor allosterically. 340,000 tested, 0.34% active. HEK293 T-REx D2, calcium flux, EC20 dopamine potentiation. P14416. AID 485347. potentiation, % at 10 µM;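 active = potentiation over 3 SD above the plate norm, cut at about 30% in these data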
Target sequence (P14416 whole entry, looked up): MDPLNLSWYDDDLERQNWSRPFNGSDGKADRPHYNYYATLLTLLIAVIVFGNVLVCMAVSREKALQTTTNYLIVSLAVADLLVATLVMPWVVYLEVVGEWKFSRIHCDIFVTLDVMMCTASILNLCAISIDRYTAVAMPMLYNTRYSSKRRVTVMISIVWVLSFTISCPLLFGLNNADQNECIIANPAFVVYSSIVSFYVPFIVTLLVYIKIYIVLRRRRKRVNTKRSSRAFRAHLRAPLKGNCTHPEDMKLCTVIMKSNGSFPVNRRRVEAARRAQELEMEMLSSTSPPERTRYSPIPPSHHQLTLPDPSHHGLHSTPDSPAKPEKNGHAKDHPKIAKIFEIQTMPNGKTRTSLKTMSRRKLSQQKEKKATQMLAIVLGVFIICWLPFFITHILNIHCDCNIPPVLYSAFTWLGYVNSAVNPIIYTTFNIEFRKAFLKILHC
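Calcium flux readout, no-wash dye, 1 read/s. Inducible HEK293 Trex D2 line, overnight 30 C. Compound alone 180 s (agonist flags), then EC20 dopamine, another 180 s to score potentiation.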
D2 ag-1 = human D2 receptor agonism in beta-arrestin assay. activation, % (no concentration beside the values). 360,000 tested, 0.084% active. DiscoveRx PathHunter D2 beta-arrestin, luminescence, 90 min; 100% = 57 uM dopamine signal. AID 624465. P14416; in the data active = activation above about 40%; inconclusive = between about 15% and that limit
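Agonist mode: compounds alone added to overnight-plated D2 PathHunter cells for 90 min at 37 C, with 57 uM final dopamine (EC100) defining full response. Beta-arrestin recruitment detected by chemiluminescent reagent, read after 1 h at ambient temperature.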
D2 antagonist = D2 dopamine receptor (human) antagonism; P14416; HEK293 TREx D2 cells, calcium flux, dopamine EC80; inhibition, % at 10 µM; 340,000 tested, 2% active; AID 485344; in the data active = inhibition above about 30%; inactive = below that, where a call was filed
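Dopamine at EC80 is the agonist stimulus; test compounds precede it by 180 s. Calcium flux read kinetically in a force-coupled, inducible HEK293 T-REx D2 cell line.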
D2 PAM-2 = positive allosteric modulators of human D2 dopamine receptor | P14416 | DiscoveRx D2 beta-arrestin cells, luminescence, 90 min; 100% = 57 uM dopamine signal | potentiation, % (test concentration not listed) | 360,000 tested, 0.23% active | AID 624464; in the data active = potentiation above about 50%; inconclusive = mostly about 30% to 49%
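D2 cells co-treated with compound plus 50 nM dopamine (EC20) for 90 min at 37 deg C to detect potentiation. Beta-arrestin recruitment was read as enzyme-fragment luminescence after 1 h at ambient temperature. Full response was set by 57 uM dopamine.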
D2 ag-2 = agonists of human D2 dopamine receptor; P14416; HEK293 T-REx D2 cells, calcium flux agonist mode; activation, % at 2 µM; 340,000 tested, 0.53% active; AID 485358;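 active = activation over 3 SD above normal in the single-dose calcium agonist read, cut at about 30% in these data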
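Agonism scored from kinetic calcium signal (1 read/sec, 180 s) following compound pin transfer, after a 10 s baseline. Cells: HEK293 Trex line expressing inducible D2 receptor coupled to calcium, dye-loaded after overnight culture at 30 C.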
Numbers stand for hits.

What do the screens show for `CCN1CCN(S(=O)(=O)c2ccc(Cl)c(C(=O)NC3CCCC3)c2)CC1`?
D2 PAM-1: inactive; D2 ag-1: inactive; D2 antagonist: 46.6; D2 PAM-2: inactive; D2 ag-2: inactive

Results for CN(Cc1cccc(C(F)(F)F)c1)C(=O)C1CCC(=O)N(CC2CCCCC2)C1 (configuration not stated) ?
D2 PAM-1: inactive; D2 ag-1: inactive; D2 antagonist: 30.9; D2 PAM-2: inactive; D2 ag-2: inactive

What do the screens show for `CCN(CC)C(=O)CSc1nnc(-c2ccc(S(=O)(=O)N3CCOCC3)cc2)n1C`?
D2 PAM-1: inactive; D2 ag-1: inactive; D2 antagonist: inactive; D2 PAM-2: inactive; D2 ag-2: inactive

What do the screens show for `c1ccc(CN2CCC(Nc3nc(-c4cccnc4)nc4ccccc34)CC2)cc1`?
D2 PAM-1: inactive; D2 ag-1: inactive; D2 antagonist: 49; D2 PAM-2: inactive; D2 ag-2: inactive

How did OCCC1CN(C2CSCCSC2)CCN1Cc1ccccc1 (configuration not stated) do in these assays?
D2 PAM-1: inactive; D2 ag-1: inactive; D2 antagonist: inactive; D2 PAM-2: inactive; D2 ag-2: inactive

How did CC1(C)CC(=O)C2=C(C1)N1C(=C(C#N)C2c2ccc(Cl)cc2)N=C(N)c2ccccc21 (configuration not stated) do in these assays?
D2 PAM-1: inactive; D2 ag-1: inactive; D2 antagonist: inactive; D2 PAM-2: inactive; D2 ag-2: inactive

What do the screens show for `CCOc1ccc(S(=O)(=O)N2Cc3ccccc3CC2C(=O)Nc2ccc(NC(C)=O)cc2)cc1` (configuration not stated)?
D2 PAM-1: inactive; D2 ag-2: inactive

Results for CCOc1ccc(OCC)c(NC(=O)Nc2ccc3c(c2)N(C)C(=O)CS3)c1 ?
D2 PAM-1: inactive; D2 ag-1: inactive; D2 antagonist: 64; D2 PAM-2: inactive; D2 ag-2: inactive

What do the screens show for `O=[N+]([O-])c1cc(-c2nc(-c3ccncc3)no2)cc([N+](=O)[O-])c1`?
D2 PAM-1: inactive; D2 ag-1: inconclusive; D2 antagonist: inactive; D2 PAM-2: 95; D2 ag-2: inactive

Results for NC(=O)c1ccsc1NC(=O)CN1C(=O)NC2(CCCCC2)C1=O ?
D2 PAM-1: inactive; D2 ag-1: inactive; D2 antagonist: inactive; D2 PAM-2: inactive; D2 ag-2: inactive

Results for O=C(N1CCOCC1)n1nnc2ccccc21 ?
D2 PAM-1: inactive; D2 ag-1: inactive; D2 antagonist: inactive; D2 PAM-2: inactive; D2 ag-2: inactive

Results for CC1(C)CC(=O)C2=C(C1)N1C(=C(C#N)C2c2ccccc2Cl)N=C(N)c2ccccc21 (configuration not stated) ?
D2 PAM-1: inactive; D2 ag-1: inactive; D2 antagonist: 36; D2 PAM-2: inactive; D2 ag-2: inactive

How did O=C(c1cccc(F)c1F)N1CCCc2ccccc21 do in these assays?
D2 PAM-1: inactive; D2 ag-1: inactive; D2 antagonist: inactive; D2 PAM-2: inactive; D2 ag-2: inactive

Results for Cc1cccc(NS(=O)(=O)c2ccc3[nH]c(=O)ccc3c2)c1C ?
D2 PAM-1: inactive; D2 ag-2: inactive

What do the screens show for `COCCNC(=O)CSc1nnc(-c2ccc(OC)c(OC)c2)c(-c2ccc(OC)c(OC)c2)n1`?
D2 PAM-1: inactive; D2 ag-2: inactive

Results for CC1(C(=O)NCCC(F)(F)F)Cc2c(-c3cccc(C(N)=O)c3)ccnc2O1 (configuration not stated) ?
D2 ag-1: inactive; D2 PAM-2: inactive

How did CC(=O)c1ccccc1OCCCOc1cccc2cccnc12 do in these assays?
D2 ag-1: inactive; D2 PAM-2: 77

Results for CCCCNC(=S)N(C)/N=C/c1ccc(F)cc1 ?
D2 PAM-1: inactive; D2 ag-1: inactive; D2 antagonist: 91; D2 PAM-2: inactive; D2 ag-2: inactive

How did COc1ccccc1CNC(=O)c1cccc(NC(=O)N2CCSc3ncccc32)c1 do in these assays?
D2 ag-2: inactive

What do the screens show for `Cc1ccc(CSc2nc(N)cc(=O)[nH]2)cc1`?
D2 PAM-1: inactive; D2 ag-1: inactive; D2 antagonist: 30; D2 PAM-2: inactive; D2 ag-2: inactive

What do the screens show for `O=C(O)CCn1c(SCc2ccccc2)nc2ccccc21`?
D2 PAM-1: inactive; D2 ag-1: inactive; D2 antagonist: inactive; D2 PAM-2: inactive; D2 ag-2: inactive

How did CN1CCC(Oc2ccccc2Sc2ccccc2)CC1 do in these assays?
D2 PAM-1: inactive; D2 ag-1: inactive; D2 antagonist: 32; D2 PAM-2: inactive; D2 ag-2: inactive

How did CCOP(=O)(c1ccccc1)c1nc(-c2ccc(F)cc2)oc1N1CCCCC1 (configuration not stated) do in these assays?
D2 PAM-1: inactive; D2 ag-1: inactive; D2 antagonist: 32; D2 PAM-2: inactive; D2 ag-2: inactive

What do the screens show for `O=C(CSc1cn(CCNC(=O)c2cccc(C(F)(F)F)c2)c2ccccc12)Nc1ccc2c(c1)OCCO2`?
D2 PAM-1: inactive; D2 ag-2: inactive

What do the screens show for `COc1ccc(/C=N/NC(=O)c2nnn(-c3nonc3N)c2-c2cccs2)cc1OC`?
D2 PAM-1: inactive; D2 ag-1: inactive; D2 antagonist: inactive; D2 PAM-2: inactive; D2 ag-2: inactive

Results for O=C(CNC(=O)c1ccco1)NCC(=O)OCC(=O)c1ccc(Cl)c([N+](=O)[O-])c1 ?
D2 PAM-1: 38; D2 ag-1: inactive; D2 antagonist: inactive; D2 PAM-2: inactive; D2 ag-2: inactive

How did COc1cccc(-n2c([S-])c(C(=O)Nc3ccc(C(F)(F)F)cc3)[n+]3ccccc23)c1 do in these assays?
D2 PAM-1: inactive; D2 antagonist: 35.1; D2 ag-2: inactive

How did COCC(=O)N1CCN(c2cccc(Cl)c2)CC1 do in these assays?
D2 PAM-1: inactive; D2 ag-1: inactive; D2 antagonist: inactive; D2 PAM-2: inactive; D2 ag-2: inactive

What do the screens show for `O=[N+]([O-])c1cc(-c2nc(-c3ccncc3)no2)ccc1Cl`?
D2 PAM-1: inactive; D2 ag-1: inactive; D2 antagonist: inactive; D2 PAM-2: inactive; D2 ag-2: inactive

How did COc1ccc(C(C)=O)cc1Cn1c(C)c(C(=O)NCCC#N)sc1=O do in these assays?
D2 ag-1: inactive; D2 PAM-2: inactive

What do the screens show for `COc1ccc(C2C(C(=O)O)CCC(=O)N2c2ccc(OC)cc2)cc1` (configuration not stated)?
D2 PAM-1: inactive; D2 ag-1: inactive; D2 antagonist: inactive; D2 PAM-2: inactive; D2 ag-2: inactive

Results for CCCCNc1ccc2c3c(cccc13)C(=O)N(CCCC)C2=O ?
D2 PAM-1: inactive; D2 ag-1: inactive; D2 antagonist: 81; D2 PAM-2: inactive; D2 ag-2: 185

What do the screens show for `COc1cc(CNCCCN2CCOCC2)ccc1OCC(=O)NC(C)(C)C`?
D2 PAM-1: inactive; D2 ag-1: inactive; D2 antagonist: inactive; D2 PAM-2: inactive; D2 ag-2: inactive

How did CCN(CC)c1ccc(/C=C(/C#N)c2nc3ccc(C)cc3[nH]2)c(OC(C)C)c1 do in these assays?
D2 PAM-1: inactive; D2 ag-1: inactive; D2 antagonist: inactive; D2 PAM-2: inactive; D2 ag-2: 42

What do the screens show for `N/C(Cc1ccc(Cl)cc1)=N\OC(=O)c1ccc2ccccc2c1`?
D2 PAM-1: inactive; D2 ag-1: inconclusive; D2 antagonist: inactive; D2 PAM-2: 168; D2 ag-2: inactive

Results for CCCOc1ccc(OC(=O)c2cn(-c3ccc(OC)cc3)c(=O)c3ccccc23)cc1 ?
D2 PAM-1: inactive
